Calls of active or inactive are those of the source. Rule for the calls: active = hit-call score of the fitted dose curve at least 0.9, where 1 is the maximum; inactive = score below 0.9.
biological target: Retinoic acid receptor alpha (Homo sapiens) (UniProt P10276); experiment: ERF_TW_NR_hRARa: Eurofins (ERF) Nuclear Receptor (NR) Radioligand Binding LeadHunter Assay for human Retinoic Acid Receptor alpha (RARa) Agonism
Protocol: ERF_TW_NR_hRARa is a biochemical, single-readout assay that uses extracted gene-proteins in a cell-free assay. Measurements were taken 2 hour after chemical dosing in a 96-well plate. See RARalpha Human retinoic acid NHR Binding (Agonist Radioligand) Assay, Panlabs.ERF_TW_NR_hRARa is an assay component calculated from the ERF_TW_NR_hRARa assay. It is designed to measure radioligand binding using a type of binding reporter as detected by scintillation counting with radiometry technology.Data from the assay component ERF_TW_NR_hRARa was analyzed at the assay endpoint, ERF_TW_NR_hRARa, in the positive analysis fitting direction relative to DMSO as the negative control and baseline of activity. Using a type of binding reporter, gain-of-signal activity can be used to understand changes in radioligand binding as they relate to gene RARA. To generalize the intended target to other relatable targets, this assay endpoint is annotated to the nuclear receptor intended target family, where the subfamily is retinoic acid receptor.
Human recombinant RARalpha-LBD expressed in insect cells are used in modified Tris-HCl buffer pH 7.4. A 0.025 ug aliquot is incubated with 3 nM [3H]9-cis-Retinoic acid and 1 ug Anti-GST antibody for 2 hours at 4C. Non-specific binding is estimated in the presence of 1 uM 9-cis-retinoic acid. Receptors are counted to determine [3H]9-cis-Retinoic acid specifically bound. […]

Sequence of Retinoic acid receptor alpha (Homo sapiens) (P10276 whole entry, looked up): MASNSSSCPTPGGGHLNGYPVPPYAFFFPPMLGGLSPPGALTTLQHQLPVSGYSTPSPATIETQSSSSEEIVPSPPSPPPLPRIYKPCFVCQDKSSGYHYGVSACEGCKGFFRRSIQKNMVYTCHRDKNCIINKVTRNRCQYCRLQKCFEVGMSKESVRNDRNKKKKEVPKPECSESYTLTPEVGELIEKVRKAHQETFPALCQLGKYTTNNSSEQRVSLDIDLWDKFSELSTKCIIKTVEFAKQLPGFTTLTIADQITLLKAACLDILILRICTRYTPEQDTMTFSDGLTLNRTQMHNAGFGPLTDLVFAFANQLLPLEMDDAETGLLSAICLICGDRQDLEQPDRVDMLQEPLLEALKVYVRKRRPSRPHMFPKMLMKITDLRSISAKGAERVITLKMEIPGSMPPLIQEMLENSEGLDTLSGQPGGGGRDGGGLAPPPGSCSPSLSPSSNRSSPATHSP

SMILES	AC50
O=C(/C=C/c1ccc(O)cc1)CC(=O)/C=C/c1ccc(O)cc1	2.24 µM (active)
